Here are results for seven molecules from PubChem BioAssay (Tox21).

Test [1] can be described thus: Nuclear factor erythroid 2-related factor 2/antioxidant responsive element (Nrf2/ARE) small molecule agonists: qHTS cell viability counter screen in human keratinocytes (AID 1919968; active means well fitted curve in the direction sought with a large enough effect in the repeat runs; an effect the other way counts as inactive or inconclusive; further: nearly all actives have a fitted effect of over 55% in size). Summed up:
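Measured as CellTiter-Fluor fluorescence, this readout tracks cytotoxicity in the same wells as the ARE-luciferase screen. HaCaT reporter cells (1,500/well) received compounds after a 5 h pre-incubation and were exposed for 23 h.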

Test [2] in a line: Nuclear factor erythroid 2-related factor 2/antioxidant responsive element (Nrf2/ARE) small molecule agonists: luciferase reporter gene qHTS assay in human keratinocytes (AID 1919969). Further: nearly all actives have a fitted effect of over 35% in size. Further: potency means the concentration at half of the fitted maximal effect. Background: A reporter such as luciferase makes a cellular process visible.
Test [3] concerns the target Gonadotropin-releasing hormone receptor (Homo sapiens) (UniProt P30968). Kind of test: Human gonadotropin-releasing hormone receptor (GnRHR) small molecule agonists, calcium flux assay in GnRHR-HEK293 cells (AID 1920063). Further: nearly all actives have a fitted effect of over 35% in size. The method, boiled down: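 Fluorescence kinetics (480 nm excitation, 540 nm emission; 3 min, 1 s steps) report calcium mobilisation in human GnRHR-HEK293 cells in agonist mode. Dye incubation: 1 h, 37 C.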
In general terms: A change in cytosolic calcium serves as a functional read-out for many receptors and channels.

The target in test [4] is KiSS-1 receptor (Homo sapiens) (UniProt Q969F8). In words: Human kisspeptin (KISS1R) small molecule agonists, calcium flux assay in KISS1R-HEK293 cells (AID 1920064; active means well fitted curve in the direction sought with a large enough effect in the repeat runs; an effect the other way counts as inactive or inconclusive). Summed up: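 Measures KISS1R agonism through calcium-sensitive dye fluorescence in stably transfected HEK293 cells, read for 3 min after pin-tool compound delivery; 15-point titrations in triplicate.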
Sequence of KiSS-1 receptor (Homo sapiens) (Q969F8 whole entry, looked up): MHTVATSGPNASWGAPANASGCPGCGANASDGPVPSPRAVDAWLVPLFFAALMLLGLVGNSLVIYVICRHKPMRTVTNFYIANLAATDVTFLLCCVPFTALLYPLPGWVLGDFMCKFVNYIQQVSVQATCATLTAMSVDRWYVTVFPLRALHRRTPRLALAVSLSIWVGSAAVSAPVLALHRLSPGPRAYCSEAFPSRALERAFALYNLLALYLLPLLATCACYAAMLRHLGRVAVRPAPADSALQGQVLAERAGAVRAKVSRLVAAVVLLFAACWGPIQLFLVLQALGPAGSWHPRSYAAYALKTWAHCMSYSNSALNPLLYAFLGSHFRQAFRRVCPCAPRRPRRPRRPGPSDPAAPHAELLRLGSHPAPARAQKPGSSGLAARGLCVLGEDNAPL
A short description of test [5]: G protein-coupled receptor (GPCR) small molecule agonists, calcium flux assay: HEK293 wild type cell line counter screen (AID 1920065). The method, boiled down:
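Readout: fluorescence at 480 nm excitation/540 nm emission, sampled at 1 s intervals for 3 min. Cells had been cultured 18 h, then dye-loaded 1 h at 37 C before compound or ATP addition.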

Test [6] in a line: p53 small molecule agonists, cell-based qHTS assay with human liver microsomes (AID 1963577). The method, boiled down:
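p53RE-bla reporter cells were pre-incubated 5 h at 37 C, then treated with compounds plus human liver microsomes (0.5 mg/mL final) and NADPH (0.5 mg/mL final) for 16 h at 37 C. Beta-lactamase activity was read by LiveBLAzer fluorescence after 2 h at room temperature.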
(In general: qHTS replaces the single test concentration by a dilution series.)

Test [7] can be described thus: p53 small molecule agonists, cell-based qHTS assay with rat liver microsomes (AID 1963578). Summed up: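 p53RE-bla cells were exposed to compounds together with rat liver microsomes (0.5 mg/mL final) and NADPH (0.5 mg/mL final) for 16 h at 37 C, then read by LiveBLAzer beta-lactamase fluorescence after 2 h at room temperature.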
Test [8] is described as follows: p53 small molecule agonists, cell-based qHTS assay with human liver microsomes: qHTS cell viability counter screen (AID 1963579). Further: nearly all actives have a fitted effect of over 45% in size. The method, boiled down: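 p53RE-bla cells (4,000/well) were pre-incubated 5 h at 37 C, then given compounds in DMSO plus human liver microsomes (0.5 mg/mL final) and NADPH (0.5 mg/mL final) for 16 h at 37 C. Viability was read by CellTiter-Glo luminescence.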

The nature of test [9]: p53 small molecule agonists, cell-based qHTS assay with rat liver microsomes: qHTS cell viability counter screen (AID 1963580). Further: nearly all actives have a fitted effect of over 45% in size. Summed up:
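Viability is assessed in parallel with the p53 reporter read: HCT-116 p53RE-bla cells receive compounds plus rat microsomes and NADPH (0.5 mg/mL final apiece), incubate 16 h at 37 C, and then CellTiter-Glo luminescence is recorded.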

Test [10] can be described thus: p53 small molecule agonists, cell-based qHTS assay: qHTS cell viability counter screen (AID 1963581). Further: nearly all actives have a fitted effect of over 45% in size. Summed up:
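In the same plates used for the p53 bla reporter, HCT-116 cells given compounds for 16 h at 37 C received CellTiter-Glo; luminescence was recorded 30 min later at room temperature.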

Test [11] in a line: p53 small molecule agonists, cell-based qHTS assay (AID 1963582; active means well fitted activation curve with a large enough effect in the signal ratio in the repeat runs, not every such curve was filed as active; the % refers to the signal ratio). Summed up: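 Compounds are pin-transferred in DMSO onto p53RE-bla cells and incubated 16 h at 37 C. The B/G FRET beta-lactamase substrate is then applied for 2 h at RT and fluorescence recorded.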
Test [12] has as its target 5-hydroxytryptamine receptor 2A (Homo sapiens) (UniProt P28223). Kind of test: 5-hydroxytryptamine receptor 2A (HTR2A) small molecule antagonists, cell-based qHTS assay (AID 1963586). Further: nearly all actives have a fitted effect of over 45% in size. Summed up:
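Antagonist-mode intracellular calcium assay: DOI (4 nM) added after 5 min compound pre-incubation at room temperature to dye-loaded HTR2A-CHO cells. Fluorescence followed for 3 min, sampled every second.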

Test [13] shares this target. Kind of test: 5-hydroxytryptamine receptor 2A (HTR2A) small molecule agonists, cell-based qHTS assay (AID 1963587). Further: nearly all actives have a fitted effect of over 30% in size. Summed up: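 CHO cells stably expressing human HTR2A, plated 18 h, loaded with calcium dye 1 h at 37 C. Agonist mode: compounds added and intracellular calcium fluorescence recorded kinetically for 2 min at 1 sec intervals.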
The target of test [14] is Muscarinic acetylcholine receptor M1 (Homo sapiens) (UniProt P11229). In words: Cholinergic receptor muscarinic 1 (CHRM1) small molecule antagonists, cell-based qHTS assay (AID 1963588). Further: nearly all actives have a fitted effect of over 40% in size. The method, boiled down: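 CHRM1-CHO calcium-flux assay, antagonist mode. Cells were seeded 18 h, dye-loaded 1 h at 37 C and given compound for 5 min at RT, then acetylcholine was added at 50nM. FDSS fluorescence was read 3 min; 15 concentrations, three runs.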
Sequence of Muscarinic acetylcholine receptor M1 (Homo sapiens) (P11229 whole entry, looked up): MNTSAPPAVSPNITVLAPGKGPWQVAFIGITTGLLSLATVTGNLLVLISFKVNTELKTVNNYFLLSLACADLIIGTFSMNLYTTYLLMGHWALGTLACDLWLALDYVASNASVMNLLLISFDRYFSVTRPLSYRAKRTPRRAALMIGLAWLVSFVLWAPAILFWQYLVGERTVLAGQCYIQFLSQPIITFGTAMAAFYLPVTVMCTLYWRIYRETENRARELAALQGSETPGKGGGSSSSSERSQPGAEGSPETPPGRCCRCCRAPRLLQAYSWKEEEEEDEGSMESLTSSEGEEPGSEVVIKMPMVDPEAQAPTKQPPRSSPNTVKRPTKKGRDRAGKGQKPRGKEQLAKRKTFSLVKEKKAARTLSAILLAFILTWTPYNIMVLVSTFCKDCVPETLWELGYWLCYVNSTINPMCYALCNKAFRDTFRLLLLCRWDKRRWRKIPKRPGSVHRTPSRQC

Test [15] has the same target. In words: Cholinergic receptor muscarinic 1 (CHRM1) small molecule agonists, cell-based qHTS assay (AID 1963589). Further: nearly all actives have a fitted effect of over 35% in size. Summed up:
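Each compound was tested at 15 concentrations across three independent runs on dye-loaded CHO cells stably expressing human CHRM1, reading intracellular calcium fluorescence kinetically at 1 sec intervals.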

Test [16] can be described thus: cAMP Responsive Elements (CRE) small molecule agonists, cell-based qHTS assay (AID 1963590). Summed up:
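Cell line: CRE-bla HEK 293T; medium DMEM/10% dialyzed FBS/0.1 mM NEAA/1 mM pyruvate/25 mM HEPES; 3 h compound exposure; beta-lactamase FRET readout after 2 h substrate loading at RT.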

Test [17] can be described thus: cAMP Responsive Elements (CRE) small molecule antagonists, cell-based qHTS assay (AID 1963591; active means well fitted inhibition curve with a large enough effect in the signal ratio in the repeat runs, not every such curve was filed as active; the % refers to the signal ratio). The method, boiled down: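 Inhibition of NKH477-driven (0.25 uM final) CRE-beta-lactamase signal in HEK293T cells, 3 h compound exposure at 37 °C, detected by FRET substrate fluorescence.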
Test [18] addresses Beta-2 adrenergic receptor (Homo sapiens) (UniProt P07550). In words: Adrenergic beta2 receptor (ADRB2) small molecule antagonists, cell-based qHTS assay (AID 1963592). Further: series mostly up to about 92 µM; nearly all actives have a fitted effect of over 50% in size. Summed up:
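Cells (CHO, stable ADRB2 overexpression) incubated 18-20hr at 37C; compounds added from DMSO; agonist mix (1nM isoproterenol, 100uM IBMX, 25uM Ro-20-1724) added; 0.5hr RT; d2-cAMP and anti-cAMP-cryptate added; 1hr RT; 665/615 nm read.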

For test [19], the target named is D(2) dopamine receptor (Homo sapiens) (UniProt P14416). Kind of test: Dopamine D2 receptor (DRD2) small molecule antagonists, cell-based qHTS assay (AID 1963595; active means well fitted inhibition curve with a large enough effect in the signal ratio in the repeat runs, with a control signal flat; the % refers to the signal ratio). Summed up: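 HEK293 cells stably expressing DRD2 were preincubated with 0.1 mM Ro20-1724, then with compound for 10 min at room temperature. Cells were stimulated with 200 nM NKH477 plus 12 nM quinpirole for 30 min, and cAMP was read by HTRF.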
Sequence of D(2) dopamine receptor (Homo sapiens) (P14416 whole entry, looked up): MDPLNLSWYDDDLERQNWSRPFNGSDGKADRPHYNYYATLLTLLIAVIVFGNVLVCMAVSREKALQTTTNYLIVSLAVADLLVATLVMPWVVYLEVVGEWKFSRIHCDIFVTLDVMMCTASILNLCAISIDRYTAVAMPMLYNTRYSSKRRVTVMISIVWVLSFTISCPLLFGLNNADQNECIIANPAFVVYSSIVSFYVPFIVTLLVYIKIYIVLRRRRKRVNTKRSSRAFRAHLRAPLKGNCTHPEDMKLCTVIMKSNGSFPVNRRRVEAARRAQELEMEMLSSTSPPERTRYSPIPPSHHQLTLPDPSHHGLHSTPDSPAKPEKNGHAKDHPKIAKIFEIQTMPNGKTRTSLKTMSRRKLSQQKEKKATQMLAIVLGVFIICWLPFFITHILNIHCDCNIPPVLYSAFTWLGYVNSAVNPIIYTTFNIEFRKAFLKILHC

For test [20] the target is unchanged. Kind of test: Dopamine D2 receptor (DRD2) small molecule agonists, cell-based qHTS assay (AID 1963594). Further: nearly all actives have a fitted effect of over 35% in size. The method, boiled down:
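HEK293 cells stably expressing human DRD2, pre-treated with PDE inhibitor Ro20-1724 (0.1 mM final) and compound 10 min at room temperature, then stimulated with NKH477 (200nM […]) for 30 min. cAMP read by HTRF (665/620 nm).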

Molecules are shown by their SMILES. A number with no mark means an inactive call. Records with an inconclusive call do not appear. The source made the active and inactive calls. Unless noted, the call rests on the fitted dose curve.
On the % scale 0 is the no-effect control and ±100 the full control effect.

Sequence of 5-hydroxytryptamine receptor 2A (Homo sapiens) (P28223 whole entry, looked up): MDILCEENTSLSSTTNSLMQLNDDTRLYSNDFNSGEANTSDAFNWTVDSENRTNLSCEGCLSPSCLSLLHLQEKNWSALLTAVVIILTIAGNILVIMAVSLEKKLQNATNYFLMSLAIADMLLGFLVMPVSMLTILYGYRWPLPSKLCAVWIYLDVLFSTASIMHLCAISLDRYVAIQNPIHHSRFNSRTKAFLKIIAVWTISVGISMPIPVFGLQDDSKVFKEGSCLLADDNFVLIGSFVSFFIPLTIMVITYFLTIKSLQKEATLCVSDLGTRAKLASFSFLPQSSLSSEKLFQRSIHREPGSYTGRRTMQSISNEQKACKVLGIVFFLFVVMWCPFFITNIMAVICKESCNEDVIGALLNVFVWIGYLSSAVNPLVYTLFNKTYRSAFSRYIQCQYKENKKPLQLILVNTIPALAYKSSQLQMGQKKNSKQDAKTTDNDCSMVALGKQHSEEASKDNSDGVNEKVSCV
Sequence of Gonadotropin-releasing hormone receptor (Homo sapiens) (P30968 whole entry, looked up): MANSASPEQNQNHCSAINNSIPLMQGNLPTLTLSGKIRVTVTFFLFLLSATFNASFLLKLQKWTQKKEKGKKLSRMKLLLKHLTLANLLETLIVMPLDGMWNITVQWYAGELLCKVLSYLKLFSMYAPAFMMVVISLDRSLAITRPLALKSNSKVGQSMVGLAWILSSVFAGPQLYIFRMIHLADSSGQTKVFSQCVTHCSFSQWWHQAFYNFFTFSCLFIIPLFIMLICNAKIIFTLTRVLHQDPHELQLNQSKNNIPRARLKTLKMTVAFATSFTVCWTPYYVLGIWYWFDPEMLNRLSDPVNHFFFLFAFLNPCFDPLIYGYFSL
Sequence of Beta-2 adrenergic receptor (Homo sapiens) (P07550 whole entry, looked up): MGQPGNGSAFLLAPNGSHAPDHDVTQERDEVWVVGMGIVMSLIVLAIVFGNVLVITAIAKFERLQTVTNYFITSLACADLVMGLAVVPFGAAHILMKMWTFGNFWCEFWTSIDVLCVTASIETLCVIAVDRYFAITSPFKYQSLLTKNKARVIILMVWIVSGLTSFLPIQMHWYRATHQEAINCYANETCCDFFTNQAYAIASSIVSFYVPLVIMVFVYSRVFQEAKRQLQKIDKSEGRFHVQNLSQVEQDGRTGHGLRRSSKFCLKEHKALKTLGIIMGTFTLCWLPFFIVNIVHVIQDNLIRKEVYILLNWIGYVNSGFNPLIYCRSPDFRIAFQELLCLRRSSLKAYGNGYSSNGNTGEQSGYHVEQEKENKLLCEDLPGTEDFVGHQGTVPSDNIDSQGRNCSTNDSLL

As for `O=C1C=CC(=O)O1`, the Potency entry in test [1], in test [2], in test [3], in [4], in [5] and in test [6] was “inactive” in each case. Moreover, the Potency result in [7], in test [8], in test [9], in [10], in test [11] and in test [12] was “inactive” each time. In addition, the Potency result in [13], in test [14], in test [15], in [16], in test [17] and in [18] was “inactive” throughout. In addition, the Potency result in [19] was “inactive”.

For the molecule `COC(=O)c1sccc1S(N)(=O)=O`, the Potency result in test [1], in test [2], in [3], in [4], in test [5] and in test [6] was “inactive” throughout. Also, the Potency entry in test [7], in [8], in test [9], in [10], in [11] and in test [12] was “inactive” in each case. Also, the Potency entry in test [13], in test [14], in test [15], in test [16], in [17] and in test [18] was “inactive” in each case. The Potency result in test [20] and in test [19] was “inactive” in each case.

Take `CN(C)c1ccc(/C=C/c2ccc([N+](=O)[O-])cc2)cc1`: the activity change, negative = cytotoxicity in [1] is 0.836% [at 8.39 µM]; in test [8], 0.0681% [at 5.99 µM]; in test [9] it was -5.21% [at 5.99 µM]; in test [10], -1.3% [at 5.99 µM]. Besides, the activity, positive = activation in test [2] is 12.5% [at 8.39 µM]. Besides, in [3], the activity change is 5.74% [at 5.22 µM, stronger effect = higher value]. The activation in [4] is 7.36% [at 6.97 µM]; in test [5] it was 0.221% [at 5.23 µM]; in [6] it was -2.79% [at 5.99 µM]; in test [7], -4.52% [at 5.99 µM]; in [11] it was -2.24% [at 5.99 µM]; in test [13], 13.3% [at 7.02 µM]. The activation in test [15] is 0.732% [at 6.97 µM]; in [16], -3.18% [at 8.39 µM]; in test [20] it was -5.78% [at 8.39 µM]. Also, the activity, negative = inhibition is -0.541% [at 5.62 µM] in test [12] and -8.69% [at 5.58 µM] in [14]. Also, the results for the activity change, negative = inhibition in test [17], in test [18] and in [19] were 1.12% [at 8.39 µM], 1.64% [at 8.39 µM] and -2.29% [at 8.38 µM], respectively.

As to `CCCCCCCN`, the Potency entry in test [1], in [2], in test [3], in [4], in test [5] and in test [6] was “inactive” in each case. Further, the Potency entry in test [7], in test [8], in test [9], in test [10], in test [11] and in test [12] was “inactive” in each case. Moreover, the Potency result in test [13], in test [14], in [15], in test [16], in test [17] and in test [18] was “inactive” throughout. Further, the Potency entry in [20] and in test [19] was “inactive” throughout.

In the case of `C[Si](C)(C)O[Si](C)(C)O[Si](C)(C)C`, the Potency entry in [1], in [2], in test [3], in test [4], in test [5] and in test [6] was “inactive” each time. In addition, the Potency entry in test [7], in test [8], in test [9], in [10], in test [11] and in test [12] was “inactive” throughout. Besides, the Potency entry in test [13], in test [14], in [15], in test [16], in test [17] and in [18] was “inactive” each time. The Potency entry in [20] and in [19] was “inactive” throughout.

As for `Cc1occc1S`, the Potency result in [1], in [3], in [4], in test [5], in test [6] and in test [7] was “inactive” throughout. Further, the Potency entry in test [8], in test [9], in test [10], in test [11], in test [12] and in test [13] was “inactive” throughout. The Potency result in test [14], in test [15], in test [16], in test [17], in test [18] and in test [20] was “inactive” throughout. Besides, in test [19], the Potency result is “inactive”. The Potency in test [2] was 68.6 µM (active).

Consider `c1ccc2cnncc2c1`, for which the Potency entry in test [1], in test [2], in [3], in test [4], in test [5] and in test [6] was “inactive” in each case. The Potency entry in test [7], in test [8], in test [9], in test [10], in test [11] and in [12] was “inactive” in each case. The Potency result in [13], in test [14], in test [15], in test [16], in test [17] and in test [18] was “inactive” throughout. Moreover, the Potency result in [20] and in test [19] was “inactive” each time.
